Measurements published in PubChem BioAssay (NCI).
The panel holds about 83,000 compounds, 20% with a hit somewhere; the sample as a whole holds those more often.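 Note: values are percent growth. 100 is the growth of untreated cells, values between 100 and 0 indicate rising inhibition; between -100 and 0 indicates cell death.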 Calls of active or inactive are those of the source. How the source made its calls: active means growth percent below 10; inactive means the rest.

Test system: HL-60(TB) leukemia
Assay: NCI-60 one-dose screen, 48 h (100 = growth as untreated, 0 = no growth, -100 = all killed)
Conditions: 10 µM unless noted

Clc1ccc2[nH]cc(-c3nn4cc(-c5ccncc5)nc4s3)c2c1
growth: 89.8% (inactive)

Cc1ccc(-c2nnc(SCc3ccc(O)c4ncccc34)o2)cc1
growth: 4.59% (active)

C#CCOc1ccc(/C=N/Nc2nc(-c3ccc(OC)cc3)cs2)cc1
growth: 60% (inactive)

COc1cccc(/C=C(/C)c2ccc3cccc(OC)c3[o+]2)c1O
growth: 99.7% (inactive)

CC1(C)CC[C@]2(C(=O)O)CC[C@]3(C)C(=CC[C@@H]4[C@@]5(C)CC/C(=N\OCCC#N)C(C)(C)[C@@H]5CC[C@]43C)[C@@H]2C1
growth: 148% (inactive)

O=C(Nc1nc2ccc([N+](=O)[O-])cc2s1)Nc1ccccc1Br
growth: 37.1% (inactive)

COc1ccc([C@@H]2[C@@H](O)C(=O)N2c2cc(OC)c(OC)c(OC)c2)cc1F
growth: -15.8% (active)

Nc1nc(N)c2c(n1)NC(c1ccc(C(F)(F)F)cc1)CC(c1ccc(Nc3nc(NCCO)nc(N4CCOCC4)n3)cc1)=N2 (centres undefined)
growth: 21.4% (inactive)

C#Cc1nc(C2=C(C)C(OC(C)=O)/C(=N/OC(C)=O)C2)cs1 (centres undefined)
growth: -43.9% (active)

COc1ccc(/C=N/NC(=O)c2c(N)nn(C)c2Nc2ccccc2)cc1Oc1ccccc1
growth: 100% (inactive)

CCOC(=O)c1c(NC(=O)c2cccc(C(F)(F)F)c2)sc2c1CCC(=O)C2
growth: 37.7% (inactive)

ClC(Cl)c1nc(-c2ccco2)n2nc(-c3ccccc3)cc2n1
growth: -24.4% (active)

COc1ccccc1NCc1cccn1Cc1ccc(F)cc1
growth: 104% (inactive)

NC(N)=Nc1ccc(Oc2cccc(NC(N)=Nc3ccc(Br)c(C(F)(F)F)c3)c2)cc1
growth: 17.6% (inactive)
